About 230 (0.21%) of roughly 110,000 compounds showed an effect of 50% or more. What follows is part of a selection rich in strong results, with near analogues and random picks from the rest.
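Also: 30 min substrate incubation versus DMSO and 10 µM JCP410 controls.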

DPAP1, sequence (Q8IIJ9 whole entry, looked up): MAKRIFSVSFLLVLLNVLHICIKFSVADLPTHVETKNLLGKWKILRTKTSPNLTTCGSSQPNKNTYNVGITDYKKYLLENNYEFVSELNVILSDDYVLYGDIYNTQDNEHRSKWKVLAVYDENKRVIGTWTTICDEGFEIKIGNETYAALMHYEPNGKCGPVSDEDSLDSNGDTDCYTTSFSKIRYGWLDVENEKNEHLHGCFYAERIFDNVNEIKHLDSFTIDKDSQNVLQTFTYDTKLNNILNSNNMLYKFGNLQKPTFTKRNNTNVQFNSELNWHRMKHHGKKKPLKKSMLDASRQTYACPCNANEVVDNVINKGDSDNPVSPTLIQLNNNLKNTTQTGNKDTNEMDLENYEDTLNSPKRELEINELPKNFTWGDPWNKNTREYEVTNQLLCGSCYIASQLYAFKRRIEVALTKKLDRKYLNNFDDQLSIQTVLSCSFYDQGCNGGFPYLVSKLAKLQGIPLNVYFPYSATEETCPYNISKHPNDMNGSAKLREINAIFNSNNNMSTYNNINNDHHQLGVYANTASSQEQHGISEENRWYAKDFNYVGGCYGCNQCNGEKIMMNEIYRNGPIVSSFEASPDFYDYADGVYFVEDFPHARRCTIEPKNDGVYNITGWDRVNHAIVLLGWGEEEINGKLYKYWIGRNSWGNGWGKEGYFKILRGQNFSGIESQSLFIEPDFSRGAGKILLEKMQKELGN

This test has as its target DPAP1 (Plasmodium falciparum, UniProt Q8IIJ9). As to the kind of experiment: primary screen, percent inhibition; read by cleavage of a fluorogenic dipeptide substrate; higher = more effect of the substance. More on the design: species or system P. falciparum D10 trophozoite lysates; single well.
As for `CSc1nc(N)c2c3c(sc2n1)CN(Cc1ccccc1)CC3`, the “% Inhibition @ 10 uM” value is given as -1.66%.

On to `CC1CC(C)CN(CCCNC(=O)Cn2ncn3nc(-c4cccs4)cc3c2=O)C1` (stereo not shown), for which the “% Inhibition @ 10 uM” value is listed as 2.27%.

For `O=c1[nH]c(=S)[nH]c2sc3c(c12)CCN(Cc1ccccc1)C3`, the “% Inhibition @ 10 uM” value is recorded as 1.4%.

As for `O=C(O)c1cccc2c1NC(C(=O)O)C1CC=CC21` (stereo not shown), the “% Inhibition @ 10 uM” value is 65.6%.

Regarding `CN1CSC2=C(C#N)C(c3ccc(Br)cc3)CC(=O)N2C1` (stereo not shown), the “% Inhibition @ 10 uM” value is 43.4%.

As to `Fc1ccccc1CSCc1nc2ccccc2[nH]1`, the “% Inhibition @ 10 uM” value is listed as -4.6%.

For the compound `O=C(Nc1ccc2c3c1C1C=CCC1CN3CC1CC=CC21)c1ccccc1` (stereo not shown), the “% Inhibition @ 10 uM” value is 2.4%.

For `N#CC1=C(N)SC(N)=C(C#N)C1c1ccco1`, the “% Inhibition @ 10 uM” value is given as 51.4%.

Regarding `Cc1ccc2oc(=O)c3cc(C(=O)Nc4cc(C)on4)sc3c2c1`, the “% Inhibition @ 10 uM” value was determined as -0.646%.

Turning to `Cc1cccc(CCNC(=O)c2noc3c2COc2ccccc2-3)c1`, the “% Inhibition @ 10 uM” value was found to be 75.2%.

Turning to `COc1ccc(C2=NN3C(C2)c2cccc(OC)c2OC3(C)C)cc1` (stereo not shown), the “% Inhibition @ 10 uM” value was 38.5%.

In the case of `COc1ccc(CN2CSC3=C(C#N)C(c4cccs4)CC(=O)N3C2)cc1` (stereo not shown), the “% Inhibition @ 10 uM” value was 50.8%.

With `Cc1nc2c(c(C)c1CCC(=O)N1CCN(C3CCCCC3)CC1)c(=O)n(C)c(=O)n2C`, the “% Inhibition @ 10 uM” value turned out to be 52.7%.

As for `OC(Cn1ccnc1)(c1ccc(F)cc1)c1ccccn1` (stereo not shown), the “% Inhibition @ 10 uM” value is 2.62%.

In the case of `COc1cccc(CN(C(=O)c2cc3ccccc3oc2=O)C2CCS(=O)(=O)C2)c1` (stereo not shown), the “% Inhibition @ 10 uM” value is given as 0.366%.

With `CC(=O)Nc1ccc(Nc2nc(-c3c(C)nc4cc(C)ccn34)cs2)cc1`, the “% Inhibition @ 10 uM” value is given as 25.6%.

For the compound `COc1ccccc1CNC(=O)c1cccc(Br)c1`, the “% Inhibition @ 10 uM” value was -4.15%.

For `CCOC(=O)C1=CN(C)C=C(C(=O)OCC)C1c1ccc(C(C)C)cc1`, the “% Inhibition @ 10 uM” value was -1.48%.

As for `CCN(CC)C(=O)CSc1nc2c(c(C(F)(F)F)c1C#N)CCC2`, the “% Inhibition @ 10 uM” value is given as 5.64%.

Consider `C[C@H](NC(=O)CCc1ccccc1)c1ccccc1`, for which the “% Inhibition @ 10 uM” value was 4.22%.

As for `N#Cc1c(-c2ccccc2)cc(-c2ccccc2)c(C#N)c1N`, the “% Inhibition @ 10 uM” value is listed as 0.716%.

For the compound `CCOc1ccc(/C=C2/C=C(c3ccc(C)cc3)OC2=O)cc1OC`, the “% Inhibition @ 10 uM” value was 1.84%.

Take `Cc1ccc(S(=O)(=O)Nc2nc3ccccc3nc2N2CCCCC2)cc1`: the “% Inhibition @ 10 uM” value is -0.969%.

Consider `c1ccc2c(c1)OCC(c1nnc3sc(-c4ccncc4)nn13)O2` (stereo not shown), for which the “% Inhibition @ 10 uM” value is recorded as 2.68%.

On to `COc1cccc(C2CC(=O)N3CN(CCc4sccc4C)CSC3=C2C#N)c1` (stereo not shown), for which the “% Inhibition @ 10 uM” value is on record as 56.9%.

Consider `CC1(C)Cc2c(sc3[nH]c(=S)[nH]c(=S)c23)CO1`, for which the “% Inhibition @ 10 uM” value amounted to 15%.

As to `COc1ccc(C2=NN3C(C2)c2cc(OC)ccc2OC3(C)C)cc1` (stereo not shown), the “% Inhibition @ 10 uM” value was 43.8%.

For `CC(=O)ONc1ccc(NC=C2C(=O)N(C)C(=O)N(C)C2=O)cc1`, the “% Inhibition @ 10 uM” value was found to be 8.6%.

Turning to `CC(=O)c1ccc(N2CCN(Cc3ccc(C)cc3C)CC2)cc1`, the “% Inhibition @ 10 uM” value is -5.11%.

Consider `CC(=O)Nc1sc2c(c1C(N)=O)CCCCCC2`, for which the “% Inhibition @ 10 uM” value is recorded as 2.65%.

Regarding `CCc1ccc(C2CC(=O)N3CN(C4CCCCC4)CSC3=C2C#N)cc1` (stereo not shown), the “% Inhibition @ 10 uM” value is reported as 64.5%.

Turning to `COc1ccc(S(=O)(=O)N2CCSC2c2ccccc2)cc1` (stereo not shown), the “% Inhibition @ 10 uM” value is 3.19%.

Regarding `CCOC(=O)C1=C(O)/C(=C\c2ccccc2OC)N=C1C`, the “% Inhibition @ 10 uM” value came out at -1.6%.

Take `Cc1cc(-c2ccc(O)cc2)nc2ccc3ccccc3c12`: the “% Inhibition @ 10 uM” value was -1.97%.

`O=c1c2c3c(sc2[nH]c(=S)n1C1CCCCC1)CCCC3`: the “% Inhibition @ 10 uM” value was 9.26%.

Take `CN(C)CCN(Cc1ccccc1)c1ncnc2onc(-c3ccc(F)cc3)c12`: the “% Inhibition @ 10 uM” value is -2.52%.

`CS(=O)(=O)c1sc2nc(-c3ccc(Br)cc3)cc(-c3ccccc3)c2c1N`: the “% Inhibition @ 10 uM” value is on record as -1.93%.

As for `CCOC(=O)c1c(C)nc(S)c(C#N)c1-c1ccccc1`, the “% Inhibition @ 10 uM” value was found to be 57.1%.

As to `Cc1nnc2c(NCc3ccco3)nc3ccc(C(=O)c4ccccc4)cc3n12`, the “% Inhibition @ 10 uM” value is given as -6.09%.

Consider `COc1ccc(Br)cc1C1C(C#N)=C(N)Oc2[nH]nc(-c3ccc4c(c3)OCO4)c21` (stereo not shown), for which the “% Inhibition @ 10 uM” value is listed as 3.99%.

Consider `O=C(c1ccccc1)c1conc1C(=O)c1ccc(Br)cc1`, for which the “% Inhibition @ 10 uM” value is given as 4.52%.

For `CCc1ccc(NC(=O)C2CCN(S(=O)(=O)c3cc(Cl)ccc3Cl)CC2)cc1`, the “% Inhibition @ 10 uM” value turned out to be -4.06%.

On to `Cc1ccsc1CCN1CSC2=C(C#N)C(c3ccc(Cl)cc3)CC(=O)N2C1` (stereo not shown), for which the “% Inhibition @ 10 uM” value stood at 51.6%.

Take `O=C(NCC1(c2ccccc2)CCCC1)c1noc2c1COc1ccccc1-2`: the “% Inhibition @ 10 uM” value worked out at 47.2%.

As to `CCOc1ccc(-c2nn3c(-c4cc(OC)c(OC)c(OC)c4)nnc3s2)cc1`, the “% Inhibition @ 10 uM” value is 56.2%.

As to `CCn1c2ccc(F)cc2c2nnc(S)nc21`, the “% Inhibition @ 10 uM” value was 32.8%.

For `O=C(c1ccco1)N1CCN(C2CCC(c3ccccc3)CC2)CC1` (stereo not shown), the “% Inhibition @ 10 uM” value is -0.274%.

In the case of `Cc1nc(NC(=O)c2cc(Cl)ccc2Cl)ccc1Br`, the “% Inhibition @ 10 uM” value came out at 0.755%.

`CCc1c(C)sc(NC(=O)COc2ccc(F)cc2)c1C#N`: the “% Inhibition @ 10 uM” value is on record as 0.777%.

Source of the values: paper PMC6919601, “Identification of Plasmodium dipeptidyl aminopeptidase allosteric inhibitors by high throughput screening” (PLoS ONE, 2019).
